Results from PubChem BioAssay (NCI).
Compounds without any hit were thinned out: in the full panel of roughly 83,000, 20% have a hit.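 For each line, cells grew in 96-well plates with the test compound present at a single concentration for 48 hours.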

Key:
Assay in all cases: NCI-60 one-dose screen, 48 h (100 = growth as untreated, 0 = no growth, -100 = all killed)
Settings in all cases: 10 µM unless noted; active means growth percent below 10; inactive means the rest
NCI-H23 lung = test system: NCI-H23 lung
NCI-H226 lung = test system: NCI-H226 lung
NCI-H322M lung = test system: NCI-H322M lung
HOP-62 NSCLC = test system: HOP-62 NSCLC
NCI-H460 lung = test system: NCI-H460 lung
HOP-92 NSCLC = test system: HOP-92 NSCLC
NCI-H522 lung = test system: NCI-H522 lung
A549/ATCC NSCLC = test system: A549/ATCC NSCLC
786-0 renal = test system: 786-0 renal
COLO 205 colon = test system: COLO 205 colon
DU-145 prostate = test system: DU-145 prostate
K-562 leukemia = test system: K-562 leukemia
MALME-3M melanoma = test system: MALME-3M melanoma
MDA-MB-231 breast = test system: MDA-MB-231 breast
RXF 393 renal = test system: RXF 393 renal
SF-268 CNS = test system: SF-268 CNS
SF-295 CNS = test system: SF-295 CNS
SF-539 CNS = test system: SF-539 CNS
UACC-257 melanoma = test system: UACC-257 melanoma
M14 melanoma = test system: M14 melanoma

Measured: growth

Cc1cc(NC(=O)c2ccccc2)c(Cl)cc1N
inactive: NCI-H23 lung 98.6% | NCI-H226 lung 97.1% | NCI-H322M lung 97.7% | HOP-62 NSCLC 96.7% | NCI-H460 lung 99.9% | HOP-92 NSCLC 106% | NCI-H522 lung 79.5% | A549/ATCC NSCLC 99.4% | 786-0 renal 92.1% | COLO 205 colon 129% | DU-145 prostate 126% | K-562 leukemia 98.8% | MALME-3M melanoma 103% | MDA-MB-231 breast 96% | RXF 393 renal 124% | SF-268 CNS 114% | SF-295 CNS 94% | SF-539 CNS 95.5% | UACC-257 melanoma 100% | M14 melanoma 95.8%

COC1(OC)C2(Cl)C(Cl)=C(Cl)C1(Cl)C1COCC12 (stereo not given)
inactive: NCI-H23 lung 109% | NCI-H226 lung 93.6% | NCI-H322M lung 104% | HOP-62 NSCLC 96.5% | NCI-H460 lung 86.8% | HOP-92 NSCLC 105% | NCI-H522 lung 79.5% | A549/ATCC NSCLC 64% | 786-0 renal 104% | COLO 205 colon 113% | DU-145 prostate 102% | K-562 leukemia 97.3% | MALME-3M melanoma 110% | MDA-MB-231 breast 105% | RXF 393 renal 103% | SF-268 CNS 108% | SF-295 CNS 102% | SF-539 CNS 109% | UACC-257 melanoma 63.3% | M14 melanoma 100%

Nc1ncc([N+](=O)[O-])cn1
inactive: NCI-H23 lung 102% | NCI-H226 lung 103% | NCI-H322M lung 95% | HOP-62 NSCLC 103% | NCI-H460 lung 111% | HOP-92 NSCLC 93.7% | NCI-H522 lung 71.2% | A549/ATCC NSCLC 90.1% | 786-0 renal 105% | COLO 205 colon 119% | DU-145 prostate 104% | K-562 leukemia 108% | MALME-3M melanoma 103% | MDA-MB-231 breast 98.4% | RXF 393 renal 110% | SF-268 CNS 98.4% | SF-295 CNS 105% | SF-539 CNS 105% | UACC-257 melanoma 84.7% | M14 melanoma 100%

OCCc1ccc(Cl)cc1
inactive: NCI-H23 lung 104% | NCI-H226 lung 99.9% | NCI-H322M lung 101% | HOP-62 NSCLC 95.9% | NCI-H460 lung 109% | HOP-92 NSCLC 105% | NCI-H522 lung 89.8% | A549/ATCC NSCLC 88.8% | 786-0 renal 95.6% | COLO 205 colon 109% | DU-145 prostate 109% | K-562 leukemia 99.9% | MALME-3M melanoma 99.5% | MDA-MB-231 breast 96.9% | RXF 393 renal 112% | SF-268 CNS 99.9% | SF-295 CNS 94.9% | SF-539 CNS 93.9% | UACC-257 melanoma 86.6% | M14 melanoma 99.2%

CC(C)OCC(CCl)OC(=O)Nc1ccccc1 (stereo not given)
inactive: NCI-H23 lung 93% | NCI-H226 lung 100% | NCI-H322M lung 99.4% | HOP-62 NSCLC 104% | NCI-H460 lung 105% | HOP-92 NSCLC 89.5% | NCI-H522 lung 98.4% | A549/ATCC NSCLC 102% | 786-0 renal 100% | COLO 205 colon 111% | DU-145 prostate 106% | K-562 leukemia 103% | MALME-3M melanoma 92.7% | MDA-MB-231 breast 94.8% | RXF 393 renal 113% | SF-268 CNS 101% | SF-295 CNS 108% | SF-539 CNS 98.1% | UACC-257 melanoma 102% | M14 melanoma 107%

Cc1cc(C)cc(OCC(=O)O)c1
inactive: NCI-H23 lung 97% | NCI-H226 lung 91.4% | NCI-H322M lung 95.9% | HOP-62 NSCLC 95.5% | NCI-H460 lung 110% | HOP-92 NSCLC 109% | NCI-H522 lung 93.7% | A549/ATCC NSCLC 104% | 786-0 renal 98.2% | COLO 205 colon 119% | DU-145 prostate 111% | K-562 leukemia 93.3% | MALME-3M melanoma 92.3% | MDA-MB-231 breast 106% | RXF 393 renal 135% | SF-268 CNS 114% | SF-295 CNS 96.5% | SF-539 CNS 96.2% | UACC-257 melanoma 100% | M14 melanoma 102%

O=C(NCc1ccccc1)c1cccc([N+](=O)[O-])c1
inactive: NCI-H23 lung 110% | NCI-H226 lung 105% | NCI-H322M lung 96.7% | HOP-62 NSCLC 94.6% | NCI-H460 lung 103% | HOP-92 NSCLC 77.8% | NCI-H522 lung 84.1% | A549/ATCC NSCLC 88.2% | 786-0 renal 94.9% | COLO 205 colon 116% | DU-145 prostate 104% | K-562 leukemia 102% | MALME-3M melanoma 90.5% | MDA-MB-231 breast 91.1% | RXF 393 renal 104% | SF-268 CNS 92.6% | SF-295 CNS 104% | SF-539 CNS 102% | UACC-257 melanoma 88% | M14 melanoma 107%

CC(=O)c1cccs1
inactive: NCI-H23 lung 93.8% | NCI-H226 lung 98.8% | NCI-H322M lung 97.7% | HOP-62 NSCLC 83.8% | NCI-H460 lung 104% | HOP-92 NSCLC 90.8% | NCI-H522 lung 89.3% | A549/ATCC NSCLC 92% | 786-0 renal 95.1% | COLO 205 colon 116% | DU-145 prostate 109% | K-562 leukemia 108% | MALME-3M melanoma 115% | MDA-MB-231 breast 101% | RXF 393 renal 96.6% | SF-268 CNS 103% | SF-295 CNS 97.3% | SF-539 CNS 95.6% | UACC-257 melanoma 96.3% | M14 melanoma 102%

CC1CC(C)S(=O)(=O)C1 (stereo not given)
inactive: NCI-H23 lung 106% | NCI-H226 lung 105% | NCI-H322M lung 113% | HOP-62 NSCLC 115% | NCI-H460 lung 116% | HOP-92 NSCLC 120% | NCI-H522 lung 97.8% | A549/ATCC NSCLC 92.6% | 786-0 renal 107% | COLO 205 colon 108% | DU-145 prostate 104% | K-562 leukemia 92.4% | MALME-3M melanoma 110% | MDA-MB-231 breast 115% | RXF 393 renal 115% | SF-268 CNS 111% | SF-295 CNS 105% | SF-539 CNS 104% | UACC-257 melanoma 95.7% | M14 melanoma 111%

C/C(Cc1ccccc1)=N\O
inactive: NCI-H23 lung 109% | NCI-H226 lung 112% | NCI-H322M lung 110% | HOP-62 NSCLC 118% | NCI-H460 lung 107% | HOP-92 NSCLC 84% | NCI-H522 lung 106% | A549/ATCC NSCLC 103% | 786-0 renal 102% | COLO 205 colon 116% | DU-145 prostate 109% | K-562 leukemia 88.6% | MALME-3M melanoma 110% | MDA-MB-231 breast 113% | RXF 393 renal 112% | SF-268 CNS 101% | SF-295 CNS 117% | SF-539 CNS 108% | UACC-257 melanoma 107% | M14 melanoma 105%

OCc1cccnc1
inactive: NCI-H23 lung 100% | NCI-H226 lung 103% | NCI-H322M lung 106% | HOP-62 NSCLC 99.8% | NCI-H460 lung 103% | HOP-92 NSCLC 98.4% | NCI-H522 lung 108% | A549/ATCC NSCLC 92.2% | 786-0 renal 107% | COLO 205 colon 107% | DU-145 prostate 111% | K-562 leukemia 117% | MALME-3M melanoma 121% | MDA-MB-231 breast 103% | RXF 393 renal 112% | SF-268 CNS 97.7% | SF-295 CNS 99% | SF-539 CNS 95.3% | UACC-257 melanoma 91.2% | M14 melanoma 98.2%

Cc1[nH]c(=S)[nH]c(=O)c1C
inactive: NCI-H23 lung 101% | NCI-H226 lung 99.7% | NCI-H322M lung 114% | HOP-62 NSCLC 107% | NCI-H460 lung 109% | HOP-92 NSCLC 125% | NCI-H522 lung 95.4% | A549/ATCC NSCLC 94.3% | 786-0 renal 106% | COLO 205 colon 115% | DU-145 prostate 110% | K-562 leukemia 99.7% | MALME-3M melanoma 109% | MDA-MB-231 breast 105% | RXF 393 renal 115% | SF-268 CNS 108% | SF-295 CNS 103% | SF-539 CNS 103% | UACC-257 melanoma 92.9% | M14 melanoma 109%

N#Cc1ccc2nc[nH]c2c1
inactive: NCI-H23 lung 99.1% | NCI-H226 lung 90.9% | NCI-H322M lung 108% | HOP-62 NSCLC 110% | NCI-H460 lung 107% | HOP-92 NSCLC 101% | NCI-H522 lung 102% | A549/ATCC NSCLC 101% | 786-0 renal 106% | COLO 205 colon 112% | DU-145 prostate 101% | K-562 leukemia 106% | MALME-3M melanoma 102% | MDA-MB-231 breast 120% | RXF 393 renal 109% | SF-268 CNS 104% | SF-295 CNS 107% | SF-539 CNS 113% | UACC-257 melanoma 97.9% | M14 melanoma 107%

CC(=O)N(C(C)=O)c1ccc(C)cc1
inactive: NCI-H23 lung 98.1% | NCI-H226 lung 96.2% | NCI-H322M lung 102% | HOP-62 NSCLC 105% | NCI-H460 lung 107% | HOP-92 NSCLC 99.5% | NCI-H522 lung 113% | A549/ATCC NSCLC 104% | 786-0 renal 92.7% | COLO 205 colon 119% | DU-145 prostate 107% | K-562 leukemia 99.1% | MALME-3M melanoma 97.2% | MDA-MB-231 breast 102% | RXF 393 renal 104% | SF-268 CNS 96.9% | SF-295 CNS 93.5% | SF-539 CNS 98% | UACC-257 melanoma 110% | M14 melanoma 114%

CCC(/C=C\C(C)=O)CC
inactive: NCI-H23 lung 101% | NCI-H226 lung 107% | NCI-H322M lung 99% | HOP-62 NSCLC 94.9% | NCI-H460 lung 100% | HOP-92 NSCLC 102% | NCI-H522 lung 106% | A549/ATCC NSCLC 104% | 786-0 renal 101% | COLO 205 colon 107% | DU-145 prostate 111% | K-562 leukemia 113% | MALME-3M melanoma 98.4% | MDA-MB-231 breast 103% | RXF 393 renal 97.8% | SF-268 CNS 106% | SF-295 CNS 104% | SF-539 CNS 100% | UACC-257 melanoma 94.8% | M14 melanoma 104%

Nc1cccc2cccc(O)c12
inactive: NCI-H23 lung 90.6% | NCI-H226 lung 96.1% | NCI-H322M lung 79.2% | HOP-62 NSCLC 104% | NCI-H460 lung 86.5% | HOP-92 NSCLC 83.8% | NCI-H522 lung 70.5% | A549/ATCC NSCLC 106% | 786-0 renal 108% | COLO 205 colon 102% | DU-145 prostate 99.1% | K-562 leukemia 89.5% | MALME-3M melanoma 75.2% | MDA-MB-231 breast 65.7% | RXF 393 renal 90.6% | SF-268 CNS 96.1% | SF-295 CNS 93.8% | SF-539 CNS 109% | UACC-257 melanoma 100% | M14 melanoma 96.7%
